Data taken from PubChem BioAssay AID720641 (ICCB-Longwood Screening Facility, Harvard Medical School, 2013).
The whole screen tested about 170,000 compounds, of which about 900 (0.53%) were called active. This is one part of a sample in which actives are shown more often than they occur.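 Rule for the calls: active = relative growth at most 50% at the other temperature and 20+ points below 30 °C, or under 10% at both; inactive = the rest, inconclusive results apart.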

Experiment: Staphylococcus aureus RN4220 growth blockers – two temperatures, LtaS inhibitor project, primary screen (AID 720641)
Settings: S. aureus RN4220 growth, OD600, 20 h, 42 °C, stronger effect = lower value

SMILES | relative growth | relative growth (measured here: growth at 30 °C) [%]
Nc1cc(C(F)(F)F)ccc1-n1cccn1 | 92.8% (inactive) | 95.4
Cc1c2cn[nH]c(=O)c2c(C)n1Cc1ccccc1 | 88.3% (inactive) | 75.2
COc1ccc(/C=C/C(=O)N2CCCC2)cc1OC | 81.4% (inactive) | 88.8
COc1cc(NC(=O)c2cc3ccc4cccnc4c3[nH]2)cc(OC)c1OC | 90.5% (inactive) | 89.8
Cn1c(-c2ccc(C(=O)c3ccccc3)s2)nc2ccccc21 | 101% (inactive) | 95.7
CC(NCc1ccc(OC(F)F)cc1OC(F)F)c1ccc(-n2ccnc2)cc1 (stereo not drawn) | 101% (inactive) | 92.4
CS(=O)(=O)NCCNc1cc(-c2ccccc2)nc2ccccc12 | 99.5% (inactive) | 72.5
O=C(Nc1ccc(Cl)c(Cl)c1)Nc1ccnn1C1CCCCC1 | -0.5% (active) | -0.69
O=C(CCCN1C(=O)CSc2ncccc21)N1CCCCC1 | 98.9% (inactive) | 84.5
CCOC(=O)c1cnc2c(F)cc(F)cc2c1N1CCOCC1 | 118% (inactive) | 104
c1ccc(-c2nc3ccccc3nc2N2CCCC2)cc1 | 97.9% (inactive) | 98.8
Cc1ccc(NC(=O)CC2SC(=Nc3ccc(S(N)(=O)=O)cc3)NC2=O)cc1 (stereo not drawn) | 100% (inactive) | 94.2
Cc1cc2oc(=O)cc(Cn3nnc(-c4ccc(F)cc4)n3)c2cc1C | 84.4% (inactive) | 95.6
COCCn1c(SC)nc2c(c1=O)SCC2 | 96% (inactive) | 94.8
O=C(Sc1cccs1)c1csc(C2COc3ccccc3O2)n1 (stereo not drawn) | 0.36% (active) | -0.46
CCc1nnc(NC(=O)C2CCCN2S(=O)(=O)c2ccccc2)s1 (stereo not drawn) | 119% (inactive) | 89.3
COc1ccc(C2=NC(C)(C)N(CC(=O)Nc3ccccc3)C2=O)cc1 | 115% (inactive) | 93.8
Cc1nc(/N=C(/N)NC(=O)Cc2ccccc2)nc2ccccc12 | 93.2% (inactive) | 87.1
Cc1cc(N2CCCCC2)nc2ccc(NC(=O)CCC(=O)N3CCC(C)CC3)cc12 | 78.9% (inactive) | 78.2
CC(C)Oc1ccc(C(=O)Nc2ccnn2C2CCCCC2)cc1 | 105% (inactive) | 98.1
CSc1nsc(SCC(=O)N2CCCC2)n1 | 93.6% (inactive) | 82.6
CC(C)Oc1ccc(NC(=O)c2cc3ccccc3o2)cc1 | 87.3% (inactive) | 89.7
Cc1ccc(CNCc2cccn2-c2sc(C)c(C)c2C(=O)O)cc1 | 87.6% (inactive) | 76.5
C/C=C/c1ccc(OCC(=O)OC(C)C(N)=O)c(OC)c1 (stereo not drawn) | 71.1% (inactive) | 88.7
CC(C)(C)c1ccc(S(=O)(=O)N2CCN(C(=O)c3cc(-c4ccc(Br)cc4)n[nH]3)CC2)cc1 | 99.3% (inactive) | 102

SMILES | relative growth | relative growth (measured here: growth at 30 °C) [%]
Cn1c(NC(=O)c2ccccc2)nc2ccccc21 | 9.06% (active) | 0.29
Cc1cccc(Nc2cc(C)nc(-n3nc(C)cc3C)n2)c1 | -0.22% (active) | -0.24
CN(C)c1ccc(Nc2nc3ccccc3nc2NS(=O)(=O)c2cccs2)cc1 | 105% (inactive) | 95.9
COC(=O)c1ccccc1NC(=O)CSc1ccccn1 | 93.1% (inactive) | 93.2
COc1ccc2c(c1)NC(c1ccccc1)c1cccn1-2 (stereo not drawn) | 69.2% (inactive) | 62.6
O=C(Nc1cccc(-c2nc3ccccc3o2)c1)c1cccc(OCc2ccccc2)c1 | 124% (inactive) | 93.3
CC(Oc1ccccc1)C(=O)N[C@@H]1C(=O)N2[C@@H]1SC(C)(C)[C@@H]2C(=O)O (stereo partly drawn) | -1.13% (active) | -0.8
O=S(=O)(NCCC12CC3CC(CC(C3)C1)C2)c1cc(Cl)ccc1Cl | 80.5% (inactive) | 66.9
CCn1c(CSc2nc3ccccc3s2)nnc1SC(C)C(=O)Nc1ccc(N(C)C)cc1 (stereo not drawn) | 116% (inactive) | 97.9
CCCCc1c(COC)nc(-c2ccc(Cl)cc2)[nH]c1=O | 122% (inactive) | 53
COc1ccccc1CN=C(C)c1ccccc1O | 101% (inactive) | 99.1
CN(C)C(=O)c1csc(C2COc3ccccc3O2)n1 (stereo not drawn) | 93.5% (inactive) | 87.9
O=C(CN1C(=O)/C(=C/c2ccccc2)Sc2ccccc21)N1CCCC1 | 109% (inactive) | 98.3
COc1ccc(C(C(=O)NC2CCCC2)N(C(=O)c2ccn[nH]2)c2ccc(F)cc2)cc1OC (stereo not drawn) | 113% (inactive) | 89
CC1CCCCN1S(=O)(=O)c1ccc(C(=O)Nc2nnc(-c3cccs3)o2)cc1 (stereo not drawn) | 2.04% (active) | 1.82
Cc1ccc(CNC(=O)c2ccc(CS(=O)Cc3cccc(Cl)c3)o2)cc1 (stereo not drawn) | 116% (inactive) | 82.8
CC(=O)Oc1ccc(OC(C)=O)c2c1C1C=CC2CC1 | 105% (inactive) | 99.4
Oc1c(Cl)cc(Cl)c(Cl)c1Cc1c(O)c(Cl)cc(Cl)c1Cl | -0.02% (active) | -0.87
Cc1ccc(-n2c(C)ccc2C)cc1 | 97.4% (inactive) | 101
CC(C)(C)C(=O)Nc1ccc(Br)cc1 | 109% (inactive) | 84.5
O=C(COc1ccccc1)NC(C(=O)O)C12CC3CC(CC(C3)C1)C2 (stereo not drawn) | 112% (inactive) | 83.1
CCOC(=O)N1CCC(N2Cc3cccc(C(=O)NC4CCN(Cc5ccccc5)CC4)c3C2=O)CC1 | 92.7% (inactive) | 86.6
CCCNc1ncnc2onc(-c3ccc(F)cc3)c12 | 90.2% (inactive) | 91
COc1ccc(-c2csc3ncnc(NCCSCc4ccco4)c23)cc1 | 67.1% (inactive) | 66.9
